Consider 17 compounds from PubChem BioAssay (NCATS).

Assay [1] has as its target Cytochrome P450 3A7 (Homo sapiens) (UniProt P24462). Put plainly: Cytochrome P450 family 3 subfamily A member 7 (CYP3A7) small molecule antagonists: luciferase biochemical qHTS assay (AID 1963596). Further: on the % scale 0 is the no-effect control and ±100 the full control effect; nearly all actives have a fitted effect of over 40% in size. A digest of the protocol: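 Recombinant CYP3A7 P450-Glo luminescent assay: enzyme-proluciferin substrate mix preincubated with compound 10 min at room temperature, reaction started with NADPH regeneration system for 1 h. Luciferin detected by luminescence; ketoconazole as positive control.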

Assay [2] in a line: Viability qHTS for spleen associated tyrosine kinase inhibitor (SYKi) naive MV4-11 cells (AID 1963823). Further: nearly all actives have a fitted effect of over 40% in size. Further: potency means the concentration at half of the fitted maximal effect. A digest of the protocol: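 Compounds were dispensed acoustically onto plates, MV4-11 cells (SYKi-naive) added at 500 per well, and plates incubated 72 hr at 37 C. CellTiter-Glo was added and luminescence measured after 10 min.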
A short description of assay [3]: Viability qHTS for spleen associated tyrosine kinase inhibitor (SYKi) drug resistant MV4-11 cells (AID 1963824). Further: nearly all actives have a fitted effect of over 35% in size. Further: potency means the concentration at half of the fitted maximal effect. The essentials: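 SYK inhibitor-resistant MV4-11 AML cells, 500 per well, added to predispensed compounds and incubated 72 hr at 37 C, 5% CO2. Viability measured by CellTiter-Glo luminescence after 10 min at room temperature.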
On the technique in general: qHTS replaces the single test concentration by a dilution series.

A short description of assay [4]: Quantitative highthroughput screen to assess conditional lethalithy of NOMO1 cells grown in RPMI1640 with untreated serum (RPMI+s) (AID 1963876). Further: nearly all actives have a fitted effect of over 35% in size. Further: potency means the concentration at half of the fitted maximal effect.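 On Viability: 100% = DMSO wells and 0% = empty wells without cells.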 The essentials: (§1)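 Each medium arm—HPLM with 10% dialyzed FBS, or RPMI1640 with 5 mM glucose and 10% untreated or dialyzed FBS—was screened against an 11-point, 3-fold compound titration for 48 h at 37 °C, with CellTiter-Glo luminescence as endpoint.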

Assay [5] is described as follows: Quantitative highthroughput screen to assess conditional lethalithy of NOMO1 cells grown in RPMI1640 with dialyzed fetal bovine serum (RPMI+ds) (AID 1963877). Further: nearly all actives have a fitted effect of over 30% in size. Further: potency means the concentration at half of the fitted maximal effect.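 On Viability: series mostly up to about 46 µM; 100% = DMSO control wells and 0% = empty wells.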 The essentials:
as §1

Assay [6] in a line: Quantitative highthroughput screen to assess conditional lethalithy of P12 Ichikawa cells grown in RPMI1640 with dialyzed fetal bovine serum (RPMI+ds) (AID 1963880). Further: nearly all actives have a fitted effect of over 35% in size. Further: potency means the concentration at half of the fitted maximal effect.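 On Viability: 100% = DMSO wells and 0% = empty wells on each plate.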 To be noted: Potency: P12-Ichikawa viability. The essentials: as §1
The nature of assay [7]: Quantitative highthroughput screen to assess conditional lethalithy of P12 Ichikawa cells grown in RPMI1640 with untreated serum (RPMI+s) (AID 1963881). Further: nearly all actives have a fitted effect of over 35% in size. Further: potency means the concentration at half of the fitted maximal effect.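 On Viability: series mostly up to about 46 µM; 100% = DMSO wells and 0% = empty wells without cells.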 To be noted: Potency: viability. The essentials:
as §1

The nature of assay [8]: Quantitative highthroughput screen to assess conditional lethalithy of SEM cells grown in Human Plasma-Like Medium with dialyzed fetal bovine serum (HPLM+ds) (AID 1963882). Further: nearly all actives have a fitted effect of over 35% in size. Further: potency means the concentration at half of the fitted maximal effect. On Viability: series mostly up to about 46 µM. A digest of the protocol: as §1
Assay [9] can be described thus: Quantitative highthroughput screen to assess conditional lethalithy of SEM cells grown in RPMI1640 with dialyzed fetal bovine serum (RPMI+ds) (AID 1963884). Further: nearly all actives have a fitted effect of over 35% in size. Further: potency means the concentration at half of the fitted maximal effect.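 On Viability: series mostly up to about 46 µM; 100% = DMSO control wells and 0% = empty wells without cells.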 A digest of the protocol:
as §1

Assay [10] can be described thus: Cellular viability qHTS for adrenocortical cancer (ACC) cell line SW-13 (AID 1963989). Further: nearly all actives have a fitted effect of over 65% in size. Further: potency means the concentration at half of the fitted maximal effect.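 On activity (max response): cells grown in serum-free medium with ITS supplement; on the % scale 0 is the no-effect control and ±100 the full control effect.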 The conditions noted are these: SW-13 ACC cells viability, CellTiter-Glo, 48 h; activity (max response): stronger effect = lower value. A digest of the protocol: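 Compound titrations (up to 46 uM final, in DMSO) were applied to SW-13 cells for 48 h at 37C/5% CO2. Reading used CellTiter-Glo after 20 min at room temperature; fitted curves yielded IC50 and efficacy.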

Assay [11] in a line: Cellular viability qHTS for adrenocortical cancer (ACC) cell line NCI-H295R (AID 1963990). Further: nearly all actives have a fitted effect of over 60% in size. Further: potency means the concentration at half of the fitted maximal effect. A digest of the protocol:
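Readout: CellTiter-Glo luminescence, 20 min RT. Exposure: 48 h, 37C/5% CO2. Cells: NCI-H295R, ITS-DMEM serum-free. Range: up to 46 uM. Analysis: 4PL fit, IC50 plus efficacy.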

Assay [12] is described as follows: Quantitative highthroughput screen to assess conditional lethalithy of P12 Ichikawa cells grown in Human Plasma-Like Medium with dialyzed fetal bovine serum (HPLM+ds) (AID 1963879). To be noted: Potency: viability. A digest of the protocol:
as §1

A short description of assay [13]: Quantitative highthroughput screen to assess conditional lethalithy of SEM cells grown in RPMI1640 with unreated serum (RPMI+s) (AID 1963883). Further: nearly all actives have a fitted effect of over 35% in size. Further: potency means the concentration at half of the fitted maximal effect.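 On Viability: 100% = DMSO wells and 0% = empty wells without cells.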 The essentials: as §1
Assay [14] is described as follows: Quantitative highthroughput screen to assess conditional lethalithy of NOMO1 cells grown in Human Plasma-Like Medium with dialyzed fetal bovine serum (HPLM+ds) (AID 1963878). Further: nearly all actives have a fitted effect of over 35% in size. Further: potency means the concentration at half of the fitted maximal effect.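 On Viability: 100% = DMSO wells and 0% = empty wells on each plate.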 A digest of the protocol: as §1

“And” between values parts separate entries of the source, which are not always exact repeats. Identical values can stand only once. Records with an inconclusive call do not appear. A structure can be active in one record and inactive in another. The source made the active and inactive calls. The call rests on the fitted dose curve; in most records, active means well fitted curve in the direction sought with a large enough effect; inconclusive means small, poorly fitted or top-dose-only effect, or another doubt; inactive means no such curve, though single readings can be large; an effect the other way counts as inactive or inconclusive.

Chain of Cytochrome P450 3A7 (Homo sapiens) (P24462 whole entry, looked up): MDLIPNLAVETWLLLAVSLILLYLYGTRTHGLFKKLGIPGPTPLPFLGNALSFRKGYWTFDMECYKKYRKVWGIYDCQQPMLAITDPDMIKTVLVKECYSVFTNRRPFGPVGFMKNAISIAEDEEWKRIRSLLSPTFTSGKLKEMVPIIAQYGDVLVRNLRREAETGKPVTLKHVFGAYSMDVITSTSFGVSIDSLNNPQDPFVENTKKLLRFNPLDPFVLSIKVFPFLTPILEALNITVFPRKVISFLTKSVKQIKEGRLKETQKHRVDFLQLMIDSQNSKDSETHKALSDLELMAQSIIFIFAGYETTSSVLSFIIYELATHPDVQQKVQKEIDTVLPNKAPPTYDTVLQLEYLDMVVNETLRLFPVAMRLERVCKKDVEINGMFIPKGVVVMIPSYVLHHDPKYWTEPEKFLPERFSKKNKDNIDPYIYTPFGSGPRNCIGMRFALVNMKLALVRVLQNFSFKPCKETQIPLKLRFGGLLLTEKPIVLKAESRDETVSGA

As to `c1ccc([C@H]2CN3CCSC3=N2)cc1`, the Potency entry in [1], in assay [2], in [3], in assay [4], in assay [5] and in assay [6] was “inactive” throughout. The Potency entry in [7], in [8], in assay [9] and in [11] was “inactive” in each case. Moreover, the activity (max response) in [10] was -16.6% (inactive) and 4.55% (inactive).
Consider `NC(=O)c1cccc2cn(-c3ccc([C@@H]4CCCNC4)cc3)nc12`, for which the Potency result in assay [1], in [4], in assay [5] and in [11] was “inactive” each time. The Potency is 9.2 µM (active) and 14.8 µM (active) in assay [2]; 10.3 µM (active) and 16.6 µM (active) in [3].
Consider `COc1ccc(-c2ccc3cc(C(=O)O)ccc3c2)cc1C12CC3CC(CC(C3)C1)C2`, for which the Potency result in [1], in assay [4], in [5], in [12], in [6] and in [7] was “inactive” in each case. In addition, in assay [11], the Potency result was “inactive”. The Potency in [2] is 0.211 µM (active); in assay [3] it was 1.32 µM (active). Also, the activity (max response) in assay [10] is -2.5% (inactive) and -9.37% (inactive).
For `C[C@@H](c1ncncc1F)[C@](O)(Cn1cncn1)c1ccc(F)cc1F`, the Potency result in assay [1], in [2], in assay [3], in [4], in assay [5] and in [12] was “inactive” in each case. The Potency result in [6], in assay [7], in assay [8] and in assay [11] was “inactive” each time. Besides, in assay [10], the activity (max response) is -12.4% (inactive).
For `CC1(C)[C@H](C(=O)O)N2C(=O)C[C@H]2S1(=O)=O`, the Potency result in assay [1], in assay [2], in assay [3], in [12], in assay [6] and in [8] was “inactive” each time. Also, the Potency result in assay [13], in assay [9] and in assay [11] was “inactive” throughout. Further, in assay [4], the Potency is 8.33 µM (active). Further, the activity (max response) in assay [10] was 9.85% (inactive).
`COc1cccc2c1CCCC2CCCN1CCN(C2CCCCC2)CC1` (stereo not given): the Potency result in assay [1] is “inactive”. Further, the Potency in assay [2] was 16.6 µM (active); in assay [3], 10.5 µM (active); in [4], 20.9 µM (active); in assay [6], 18.7 µM (active).
In the case of `CCn1cc(C(=O)O)c(=O)c2cc(F)c(N3CCNC(C)C3)c(F)c21` (stereo not given), the Potency entry in assay [1], in assay [2], in assay [3], in [4], in assay [5] and in [14] was “inactive” in each case. The Potency result in assay [7], in [8], in assay [13], in assay [9] and in assay [11] was “inactive” each time. Besides, in assay [10], the activity (max response) was -4.05% (inactive) and -10.4% (inactive).
Regarding `COc1ccc2c(OCc3nnc4ccc(-c5ccccc5)nn34)ccnc2c1`, the Potency entry in [1], in assay [2], in assay [3], in assay [4], in assay [5] and in assay [6] was “inactive” each time. Besides, the Potency result in assay [7] was “inactive”. Further, the figures for the Potency in assay [13] and in assay [9] were 11.8 µM (active) and 18.7 µM (active), respectively. Besides, the activity (max response) in assay [10] was -4.03% (inactive).
Consider `CCc1c(O)cc(O)c(C(=O)c2ccc(OCCN3CCOCC3)c(OC)c2)c1CC(=O)N(CCOC)CCOC`, for which the Potency result in assay [1] and in assay [11] was “inactive” throughout. In addition, the Potency in assay [2] is 0.132 µM (active); in assay [3], 0.235 µM (active); in [4], 2.96 µM (active); in assay [5], 3.32 µM (active); in assay [14] it was 2.35 µM (active); in assay [13], 2.96 µM (active). For the same compound, the Potency in assay [9] was 2.64 µM (active). The activity (max response) in assay [10] was -6.69% (inactive).
As to `COc1cc2c(Nc3ccc(Br)cc3F)ncnc2cc1OCC1CCN(C)CC1`, the Potency entry in [1], in assay [4], in assay [12], in assay [6] and in [7] was “inactive” each time. The Potency result in assay [2] is “inactive and 820 nM (active)”; in [3], “inactive and 731 nM (active) and 2.95 µM (active)”; in assay [10], 17.8 µM (active); in [11], “inactive and 25.1 µM (active)”. Besides, the activity (max response) in [10] was -8.28% (inactive).
As to `CCC[C@@H]1C[C@@H](C(=O)N[C@@H]([C@H]2O[C@H](SC)[C@H](O)[C@@H](O)[C@H]2O)[C@@H](C)O)N(C)C1`, the Potency entry in [1], in assay [2], in assay [3], in assay [4], in assay [12] and in assay [6] was “inactive” each time. For the same compound, the Potency result in [7], in assay [8], in [13], in assay [9] and in assay [11] was “inactive” throughout.
For the compound `O=P(O)(O)C(O)(Cc1cccnc1)P(=O)(O)O`, the Potency result in [1], in assay [2], in assay [3], in assay [4], in assay [14] and in assay [12] was “inactive” each time. For the same compound, the Potency entry in [6], in assay [7], in assay [8] and in assay [11] was “inactive” throughout. Also, in [10], the activity (max response) was 11.3% (inactive) and 10.6% (inactive).
With `Cc1coc2c1C(=O)C(=O)c1c-2ccc2c1CCCC2(C)C`, the Potency entry in assay [1], in assay [4], in assay [5], in assay [12], in assay [7] and in assay [8] was “inactive” throughout. For the same compound, the Potency entry in assay [13] and in assay [9] was “inactive” throughout. The Potency in assay [2] and in [3] was 1.86 µM (active) throughout. In assay [10], the activity (max response) was 2.82% (inactive).
`C=CC(=O)Nc1cc2c(Nc3ccc(F)c(Cl)c3)ncnc2cc1OCCCN1CCOCC1`: the Potency result in [1] and in assay [4] was “inactive” in each case. The Potency in assay [2] is 596 nM (active) and 742 nM (active); in [3] it was 944 nM (active) and 742 nM (active); in assay [14], 3.32 µM (active); in [7], 5.26 µM (active); in assay [10], 3.55 µM (active); in assay [11] it was 1.46 µM (active) and 6.31 µM (active).
Turning to `O=C(Nc1cccnn1)N1CCC(=Cc2cccc(Oc3ccc(C(F)(F)F)cn3)c2)CC1`, the Potency entry in [1], in assay [4], in assay [5], in assay [12], in assay [6] and in [7] was “inactive” in each case. In addition, the Potency entry in assay [8] and in [13] was “inactive” throughout. In addition, the Potency is 7.42 µM (active) in assay [2]; 10.3 µM (active) and 6.61 µM (active) in assay [3]; 15.8 µM (active) in [11].
Take `CS(=O)(=O)N1CCc2c(-c3cnc(N)nc3)nc(N3CCOCC3)nc21`: the Potency entry in assay [1] and in [12] was “inactive” throughout. Also, the Potency in assay [2] was 1.86 µM (active); in assay [3], 4.17 µM (active); in assay [4], 8.33 µM (active); in assay [13] it was 4.69 µM (active); in [11], 0.708 µM (active).
`Fc1cc(-c2cccc3ncc(-c4cnn(C5CCNCC5)c4)nc23)cc(F)c1CN1CCOCC1`: in [1], the Potency entry is “inactive”. Further, the Potency in [2] is 259 nM (active) and 372 nM (active); in assay [3] it was 731 nM (active) and 833 nM (active); in assay [4] it was 8.33 µM (active); in assay [14] it was 3.32 µM (active); in assay [6], 16.6 µM (active); in assay [8], 4.69 µM (active). Moreover, the Potency was 2.64 µM (active) in assay [13], 25.1 µM (active) in assay [10] and 6.31 µM (active) in assay [11].
